Test [1] in a line: Cell Viability - LYMP2-005 (AID 967). Also: series mostly up to about 92 µM. In short, it runs like this: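 Acute cytotoxicity is scored as a concentration-dependent drop in intracellular ATP in human lymphoblastoid LYMP2-005 cells after 24 h compound treatment. ATP is quantified by luciferase luminescence, and AC50 is derived by Hill-equation modelling.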
A short description of test [2]: Cell Viability - LYMP2-019 (AID 973). Also: nearly all actives have a fitted effect of over 55% in size. Also: potency is read from the fitted curve at half-maximal effect. In short, it runs like this: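 Cytotoxicity is scored as a concentration-dependent drop in cellular ATP after cells (2500/well) receive compound for 24 hr at 37 C. Tetraoctylammonium bromide serves as positive control.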
Test [3] can be described thus: Cell Viability - LYMP2-014 (AID 983). Also: nearly all actives have a fitted effect of over 50% in size. Also: potency is read from the fitted curve at half-maximal effect. In short, it runs like this: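 Cells are plated at 2500/well and left 5 hr at 37 C. Compounds are added across a concentration range and incubated 24 hr at 37 C in complete medium. CellTiter-Glo is added, and luminescence is read after 30 min at room temperature.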
Test [4] is described as follows: Cell Viability - LYMP2-009 (AID 968). Also: series mostly up to about 92 µM; nearly all actives have a fitted effect of over 55% in size.
A short description of test [5]: Cell Viability - LYMP2-011 (AID 969). Also: nearly all actives have a fitted effect of over 60% in size. Also: potency is read from the fitted curve at half-maximal effect. In short, it runs like this: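 In this qHTS cytotoxicity format, compounds are tested across concentrations on human lymphoblastoid cells in complete medium for 24 hours at 37 C. Viability is taken as cellular ATP measured by luciferase luminescence.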
Test [6] is described as follows: Cell Viability - LYMP2-013 (AID 970). Also: nearly all actives have a fitted effect of over 55% in size. Also: potency is read from the fitted curve at half-maximal effect. In short, it runs like this:
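Cytotoxicity is scored as a concentration-dependent drop in intracellular ATP in human lymphoblastoid cells after 24 hr compound exposure at 37 C. ATP is quantified by luciferase luminescence, and AC50 values come from Hill-equation modeling.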

Test [7] is described as follows: Cell Viability - LYMP2-015 (AID 971). Also: nearly all actives have a fitted effect of over 55% in size. In short, it runs like this: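 Cells are seeded at 2500 per well and incubated 5 hr at 37 C. Compounds are added across a concentration series for 24 hr at 37 C. CellTiter-Glo is added, and luminescence is read after 30 min at room temperature.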
A short description of test [8]: Cell Viability - LYMP2-017 (AID 972). Also: nearly all actives have a fitted effect of over 55% in size. Also: potency is read from the fitted curve at half-maximal effect. In short, it runs like this:
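Cytotoxicity is scored as a concentration-dependent drop in cellular ATP in a human lymphoblastoid line after 24 hr treatment at 37 C. Values are AC50s from Hill-equation modelling.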

A short description of test [9]: Cell Viability - LYMP2-021 (AID 974). Also: potency is read from the fitted curve at half-maximal effect. In short, it runs like this: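 Loss of cellular ATP, measured with a luciferase-based CellTiter-Glo readout, serves as the toxicity signal in human lymphoblastoid cells treated for 24 hours at 37 C. Potency is reported as AC50 from a standard Hill model.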
Test [10] is described as follows: Cell Viability - LYMP2-023 (AID 975). Also: nearly all actives have a fitted effect of over 55% in size. Also: potency is read from the fitted curve at half-maximal effect. In short, it runs like this:
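Steps: seed 2500 human lymphoblastoid cells per well, incubate 5 hr at 37 C, add compound for 24 hr at 37 C, add CellTiter-Glo, hold 30 min at room temperature, read luminescence. AC50 derived by Hill modelling.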

Test [11] is described as follows: Cell Viability - LYMP2-025 (AID 976). Also: series mostly up to about 92 µM. In short, it runs like this: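 Acute cytotoxicity is scored as a concentration-dependent fall in intracellular ATP, measured by luciferase luminescence, in human lymphoblastoid LYMP2-025 cells exposed to compound for 24 hours at 37 C. AC50 values come from standard Hill fits.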
Test [12] is described as follows: Cell Viability - LYMP2-002 (AID 977).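 Also: series mostly up to about 92 µM; compound exposure lasted 24 h at 37 °C.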 In short, it runs like this:
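In this qHTS viability screen, 2500 human lymphoblastoid cells per well receive compound for 24 hr at 37 C, and luciferase-based ATP luminescence gives the viability signal. Tetraoctylammonium bromide serves as positive control.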

A short description of test [13]: Cell Viability - LYMP2-008 (AID 980). Also: nearly all actives have a fitted effect of over 60% in size. Also: potency is read from the fitted curve at half-maximal effect. In short, it runs like this:
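Cells seeded at 2500/well and rested 5 hr at 37 C; compounds added over a concentration range and incubated 24 hr at 37 C; CellTiter-Glo added, 30 min at room temperature; luminescence read and AC50 fitted with Hill model.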

A short description of test [14]: Cell Viability - LYMP2-010 (AID 981). Also: nearly all actives have a fitted effect of over 55% in size. Also: potency is read from the fitted curve at half-maximal effect. In short, it runs like this: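 Steps: seed 2500 LYMP2-010 cells per well; incubate 5 hr at 37 C; add compound; incubate 24 hr at 37 C; add CellTiter-Glo, wait 30 min at room temperature; read luminescence. Concentration-response fitted to Hill equation for AC50.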
Test [15] can be described thus: Cell Viability - LYMP2-012 (AID 982). Also: potency is read from the fitted curve at half-maximal effect.
A short description of test [16]: Cell Viability - LYMP2-016 (AID 984). Also: nearly all actives have a fitted effect of over 55% in size. Also: potency is read from the fitted curve at half-maximal effect. In short, it runs like this:
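Cells were seeded at 2500 per well and rested 5 hr before a 24 hr compound exposure at 37 C. Viability was then gauged as cellular ATP by luciferase luminescence, with AC50 values fitted to the Hill equation.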

The nature of test [17]: Cell Viability - LYMP2-018 (AID 985). Also: nearly all actives have a fitted effect of over 50% in size. Also: potency is read from the fitted curve at half-maximal effect. In short, it runs like this:
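Seed 2500 lymphoblastoid cells per well, incubate 5 hr at 37 C, add compound and incubate 24 hr at 37 C, add CellTiter-Glo, wait 30 min at room temperature, then read luminescence.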

A short description of test [18]: Cell Viability - LYMP2-020 (AID 986). Also: nearly all actives have a fitted effect of over 55% in size. Also: potency is read from the fitted curve at half-maximal effect. In short, it runs like this: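 Seed 2500 cells per well and incubate 5 hr at 37 C. Add compounds at a concentration series and incubate 24 hr at 37 C. Add CellTiter-Glo, wait 30 min at RT, read luminescence, and fit a Hill curve for AC50.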
Test [19] in a line: Cell Viability - LYMP2-022 (AID 987). Also: nearly all actives have a fitted effect of over 55% in size. Also: potency is read from the fitted curve at half-maximal effect. In short, it runs like this: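 Cells were seeded at 2500 per well, rested 5 hr at 37 C, and treated with titrated compounds for 24 hr at 37 C. Cellular ATP was then quantified by luciferase luminescence, and AC50 values were derived from Hill-modelled concentration-response curves.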
The nature of test [20]: Cell Viability - LYMP2-024 (AID 988). Also: nearly all actives have a fitted effect of over 60% in size. Also: potency is read from the fitted curve at half-maximal effect. In short, it runs like this: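 qHTS cytotoxicity, human lymphoblastoid line, complete medium; 24 h cpd treatment, 37 C; CellTiter-Glo ATP luminescence readout; tetraoctylammonium bromide positive control; AC50 via Hill fit.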

In PubChem BioAssay (NCATS) one finds outcome and Potency data, which are given here for 8 molecules.

Records with an inconclusive call do not appear. The source made the active and inactive calls. Calls follow the shape of the dose curve; as a rule, active = well fitted curve in the direction sought with a large enough effect; inconclusive = small, poorly fitted or top-dose-only effect, or another doubt; inactive = no such curve, though single readings can be large; an effect the other way counts as inactive or inconclusive.

With `O=c1cc(-c2ccc(O)cc2)oc2cc(O)cc(O)c12`, the molecule was classed as inactive in test [1]. Moreover, the Potency entry in test [2] and in test [3] was “inactive” in each case.
On to `CN(C)CCC(c1ccccc1)c1ccccn1` (configuration not stated), for which the call in [1] and in test [11] was inactive. Also, the Potency entry in [4], in [5], in test [6], in test [7], in test [8] and in test [2] was “inactive” each time. In addition, the Potency result in [9], in [10], in test [12], in test [13], in test [14] and in test [15] was “inactive” throughout. Moreover, the Potency entry in test [3], in test [16], in test [17], in test [18], in [19] and in test [20] was “inactive” throughout.
On to `CC(=O)O[C@]1(C(C)=O)CC[C@H]2[C@@H]3C=C(Cl)C4=CC(=O)[C@@H]5C[C@@H]5[C@]4(C)[C@H]3CC[C@@]21C`, for which the Potency entry in test [4], in [5], in test [6], in test [7], in [8] and in test [2] was “inactive” throughout. The Potency result in [9], in test [10], in test [12], in test [13], in test [14] and in test [15] was “inactive” in each case. Besides, the Potency result in test [3], in test [16], in test [17], in test [18], in test [19] and in [20] was “inactive” each time. In addition, the result in [11] was inactive.
`O=C(O)Cc1cccc2ccccc12`: the molecule was classed as inactive in [1] and in test [11]. Further, the Potency entry in test [4], in test [5], in test [6], in test [7], in test [8] and in test [2] was “inactive” throughout. Further, the Potency result in test [9], in test [10], in [12], in test [13], in test [14] and in test [15] was “inactive” each time. Besides, the Potency result in [3], in [16], in test [17], in test [18], in [19] and in test [20] was “inactive” throughout.
`O=c1[nH]cnc2c1ncn2[C@H]1CC[C@@H](CO)O1`: the call in test [1] and in test [11] was inactive. Further, the Potency result in test [4], in test [5], in test [6], in test [7], in test [8] and in [2] was “inactive” throughout. The Potency entry in test [9], in test [10], in test [12], in test [13], in test [14] and in test [15] was “inactive” in each case. Moreover, the Potency result in [3], in [16], in test [17], in [18], in test [19] and in test [20] was “inactive” throughout.
Regarding `CC(=O)c1ccc(S(=O)(=O)NC(=O)NC2CCCCC2)cc1`, the molecule was classed as inactive in [1] and in test [11]. In addition, the Potency result in test [4], in [5], in test [6], in [7], in test [8] and in test [2] was “inactive” each time. The Potency result in test [9], in [10], in [12], in test [13], in [14] and in test [15] was “inactive” each time. For the same molecule, the Potency result in test [3], in test [16], in test [17], in test [18], in test [19] and in [20] was “inactive” throughout.
On to `CC1=C(/C=C/C(C)=C/C=C/C(C)=C/C(=O)Nc2ccc(O)cc2)C(C)(C)CCC1`, for which the Potency in [5] was 63.1 µM (active); in test [6] it was 50.1 µM (active); in [8] it was 50.1 µM (active); in test [2], 50.1 µM (active); in [9], 50.1 µM (active); in test [10] it was 50.1 µM (active). In addition, the Potency is 50.1 µM (active) in [13]; 50.1 µM (active) in test [14]; 39.8 µM (active) in test [15]; 50.1 µM (active) in [3]; 63.1 µM (active) in test [16]; 50.1 µM (active) in test [17]. For the same molecule, the figures for the Potency in test [18], in test [19] and in test [20] were 50.1 µM (active), 39.8 µM (active) and 39.8 µM (active), respectively.
For `O=c1c(O)c(-c2ccc(O)cc2)oc2cc(O)cc(O)c12`, the result in test [1] and in test [11] was inactive. For the same molecule, the Potency result in test [4], in test [5], in test [6], in test [7], in test [8] and in test [2] was “inactive” each time. Further, the Potency entry in [9], in test [10], in test [12], in [13], in test [14] and in test [15] was “inactive” each time. In addition, the Potency entry in test [3], in [16], in test [17], in test [18], in test [19] and in [20] was “inactive” in each case.
